M1 ag: activates the M1 muscarinic receptor; CHO-M1 cells, Fluo-4 calcium fluorescence, agonist mode; active compounds read high; B-score at 10 µM; hit rate 3% among 64,000; AID 626;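 active = fluorescence rise, raw or as B-score row- and column-corrected plate score, outside the 99.7% band of its plate's samples, either direction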
FXIa inh mix: blocks human factor XIa in pooled compound mixtures; P03951; AID 680; hit rate 0.19% among 62,000; inhibition, % at 5 µM; purified FXIa, fluorogenic substrate;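 also: each value is inhibition by a whole ten-compound pool holding the compound; 0% = enzyme with no mixture and 100% = wells lacking enzyme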
FXIIa mix inh: blocks human factor XIIa in pooled compound mixtures; purified FXIIa, fluorogenic substrate; inhibition, % at 5 µM; P00748; hit rate 0.2% among 62,000;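 also: 0% = enzyme without compound and 100% = no enzyme blank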
M1 antag: blocks the rat M1 muscarinic receptor response to acetylcholine | CHO-M1 cells, Fluo-4 calcium, ACh EC80 antagonist mode; active compounds read low | B-score at 10 µM | hit rate 3.4% among 64,000 | AID 628;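 active = calcium fluorescence response, raw or row-and-column corrected B-score, differing from the plate sample mean either way at a set confidence level, mostly lower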
hDAT+cocaine: changed human dopamine transporter uptake under cocaine IC80; hit rate 1.3% among 110,000; B-score at 10 µM; LLC-PK1 hDAT cells, [14C]-dopamine uptake with cocaine IC80; actives deviate in either direction; Q01959;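 active = Z score or B-score, a plate-position-corrected score, falls beyond the plate's 99.7% confidence bounds, in either direction; inactive = both scores lie inside the 99.7% bounds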;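 also: scored against the spread of the other compound wells on the same plate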
D1 mod: D1 dopamine receptor (human) allosteric modulation; HEK293 D1, CRE-luciferase, dopamine EC30 potentiation; actives deviate in either direction; hit rate 5.9% among 58,000; B-score at 10 µM; AID 641;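 active = luminescence count or its row- and column-corrected plate score outside the 99.7% band of the plate's sample wells, on either side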
Target sequence (P21728 whole entry, looked up): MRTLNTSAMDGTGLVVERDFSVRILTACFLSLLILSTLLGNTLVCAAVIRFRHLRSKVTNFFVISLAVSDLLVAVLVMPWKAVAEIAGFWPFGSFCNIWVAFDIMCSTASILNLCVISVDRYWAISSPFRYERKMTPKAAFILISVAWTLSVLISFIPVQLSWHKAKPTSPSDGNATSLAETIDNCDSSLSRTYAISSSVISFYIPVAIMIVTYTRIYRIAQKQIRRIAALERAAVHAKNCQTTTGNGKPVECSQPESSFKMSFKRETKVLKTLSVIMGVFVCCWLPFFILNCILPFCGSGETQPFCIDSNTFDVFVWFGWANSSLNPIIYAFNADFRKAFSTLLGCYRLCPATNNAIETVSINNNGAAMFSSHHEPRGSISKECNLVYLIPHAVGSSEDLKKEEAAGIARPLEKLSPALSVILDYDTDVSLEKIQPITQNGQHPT
Active calls of the source: *. Sampled rows, rich in hits. Any-hit rate of the full collection: about 7.4%. Rule as the data show it, unless noted: active = inhibition above about 20% (passing the limit was not always enough); inactive = the rest.

Screening CCC(C)NC(=O)C(NS(=O)(=O)c1ccc2c(c1)c(=O)n(C)c(=O)n2C)c1ccccc1 (stereo not given) returned M1 ag 0.391, FXIa inh mix 7.1, FXIIa mix inh 12.1, M1 antag 0.00889, hDAT+cocaine 0.19 and D1 mod -5.57*.
Screening O=C(COc1ccccc1)NC(NC(=S)Nc1ccccc1O)C(Cl)(Cl)Cl (stereo not given) returned hDAT+cocaine -3.68*.
`O=C(c1ccco1)N1CCN(Cc2cccc(F)c2)CC1` gave M1 ag -1.13, FXIa inh mix -1.9, FXIIa mix inh 9.5, M1 antag -0.116, hDAT+cocaine 0.0125 and D1 mod -0.188.
COc1ccc(Cl)cc1N(CC(=O)Nc1ccccc1C(=O)NCc1ccco1)S(C)(=O)=O was read as M1 ag 1.4, FXIa inh mix -39.3, FXIIa mix inh 0.9, M1 antag 1.11, hDAT+cocaine 0.00965 and D1 mod 1.03.
Screening COc1ccc(OC)c(NC(=O)C(CCS(C)(=O)=O)NC(C)=O)c1 (stereo not given) returned M1 ag -0.679, M1 antag 0.0205, hDAT+cocaine 4.26* and D1 mod -0.411.
COc1cccc(NC(=O)Cc2c(C(=O)O)[nH]c3ccccc23)c1 was read as hDAT+cocaine -1.09.
Screening CCOc1ccc(NC(=O)CN(C2CCCCC2)S(C)(=O)=O)cc1 returned hDAT+cocaine -0.108.
`C[N+]1(CCOS(=O)C23CC4CC(CC(C4)C2)C3)CCOCC1` (stereo not given) gave M1 ag -0.0374, FXIa inh mix 8.8, FXIIa mix inh 1.9, M1 antag 0.0388, hDAT+cocaine -0.956 and D1 mod 0.195.
Cc1cc(NCCCn2ccnc2)n2ncc(-c3ccccc3)c2n1 was read as M1 ag -0.0428, FXIa inh mix 0.5, FXIIa mix inh -1.3, M1 antag -0.395, hDAT+cocaine 0.437 and D1 mod -6.44*.
Screening Cc1ccc(OCC(=O)OCc2c(C)noc2C)cc1C returned hDAT+cocaine -0.0265.
Screening COc1ccc(-c2cc(C(N)=O)nc(N3CCCCCC3)n2)cc1 returned M1 ag 0.19, FXIa inh mix 0.8, FXIIa mix inh 7.6, M1 antag -0.438 and hDAT+cocaine 0.151.
`COc1ccccc1CNC(=O)c1cnc2ccccn2c1=O` gave M1 ag -0.33, FXIa inh mix 20.9*, FXIIa mix inh -0.3, M1 antag 0.0773, hDAT+cocaine 3.51* and D1 mod 0.114.
`Cc1ccc2oc(=O)c3cnn(CC(=O)NCCc4ccsc4)c3c2c1` gave M1 ag -0.504, FXIa inh mix 3.4, FXIIa mix inh 8.6, M1 antag -0.016, hDAT+cocaine 0.561 and D1 mod -0.135.
For COc1ccc(-c2coc3cc(OC)cc(O)c3c2=O)cc1 the results were hDAT+cocaine -2.41*.
O=C(C1CCCO1)N1CCc2ccccc21 (stereo not given) was read as M1 ag 0.0267, FXIa inh mix 4.2, FXIIa mix inh -0.9, M1 antag -0.134, hDAT+cocaine -1.71 and D1 mod -0.346.
For Cc1cc(C)c[n+](CC(=O)c2cc3ccccc3oc2=O)c1 the results were hDAT+cocaine 0.114.
For O=C(CCCSc1nc2ccccc2[nH]1)NC1=NCCS1 the results were M1 ag 1.32, FXIa inh mix 5.0, FXIIa mix inh 5.3, M1 antag 1.72* and hDAT+cocaine -0.0576.
`CN(C)/C=N/c1c(C#N)cnn1-c1ncnc2sc(-c3ccccc3)cc12` gave M1 ag 0.146, FXIa inh mix 6.1, FXIIa mix inh 10.2, M1 antag -0.216, hDAT+cocaine 3.24* and D1 mod 1.03.
Screening CCOC(=O)c1cnn(-c2ccc(C(F)(F)F)cn2)c1N returned hDAT+cocaine 1.28.
COc1ccc(C2=C(O)C(C)N(c3ccccc3)C2=N)cc1OC (stereo not given) was read as M1 ag -0.319, FXIa inh mix -3.6, FXIIa mix inh 3.6, M1 antag -0.59, hDAT+cocaine 0.185 and D1 mod -3.54*.
Screening CCCCCCN1C(=O)C(O)=C(C(C)=O)C1c1ccc(Cl)cc1 (stereo not given) returned M1 ag -0.432, FXIa inh mix 3.7, FXIIa mix inh 1.9, M1 antag 2.35, hDAT+cocaine -0.488 and D1 mod 0.0698.
Screening Nc1ccc(C2CCCc3nonc32)c2nonc12 (stereo not given) returned FXIa inh mix -8.7, FXIIa mix inh 1.0, hDAT+cocaine -0.0657 and D1 mod -2.82*.
For O=P(O)(CCc1ccccc1)CN1CCCCC1 the results were M1 ag 0.00954, FXIa inh mix -4.1, FXIIa mix inh 1.4, M1 antag -0.326 and hDAT+cocaine -1.05.
`CCN1C(=O)c2cccc3c(NC(=O)c4ccc(S(=O)(=O)N5CCOCC5)cc4)ccc1c23` gave M1 ag -0.66, FXIa inh mix 5.7, FXIIa mix inh 6.1, M1 antag -0.745, hDAT+cocaine 3.7* and D1 mod -0.844.
O=C(Nc1ccc(-c2nc3cccnc3s2)cc1)c1ccco1 was read as M1 ag 0.225, FXIa inh mix -11.1, FXIIa mix inh 7.0, M1 antag -0.793, hDAT+cocaine 0.0965 and D1 mod -5.01*.
Screening Nc1c(NCc2ccccc2F)c(=O)[nH]c(=O)n1Cc1ccccc1 returned M1 ag -1.8, FXIa inh mix 11.1, FXIIa mix inh -15.9, M1 antag -1.17, hDAT+cocaine -0.448 and D1 mod 0.459.
For CCC(=O)N1CCc2cc(S(=O)(=O)NC(Cc3ccccc3)C(=O)NC3CCCCC3C)ccc21 (stereo not given) the results were hDAT+cocaine 0.54.
Screening O=C1c2cccnc2C(=O)N1Cc1ccc(F)cc1 returned M1 ag 0.101, FXIa inh mix 7.2, FXIIa mix inh 8.4, M1 antag -0.021, hDAT+cocaine 0.462 and D1 mod -1.22*.
CCOC(=O)c1sc(NC(=O)c2ccc(Br)o2)cc1C was read as M1 ag 0.531, FXIa inh mix 1.1, FXIIa mix inh -1.6, M1 antag -0.663, hDAT+cocaine -0.147 and D1 mod -3.9*.
`CCCCCn1c(N2CCN(c3cccc(Cl)c3)CC2)nc2c1c(=O)[nH]c(=O)n2C` gave M1 ag -0.0388, FXIa inh mix 5.3, FXIIa mix inh 1.3, M1 antag -0.623, hDAT+cocaine 0.37 and D1 mod 4.94*.
For CCN1C(=S)SC(=O)C1=C1C=C(C)OC(C)=C1 the results were M1 ag -0.713, FXIa inh mix -5.2, FXIIa mix inh 9.7, M1 antag -0.733, hDAT+cocaine 0.487 and D1 mod 1.15.
`C=CCn1c(N)c(C(=O)NCC2CCCO2)sc1=S` (stereo not given) gave M1 ag -0.0176, FXIa inh mix 0.2, FXIIa mix inh 6.6, M1 antag 0.418, hDAT+cocaine 0.0754 and D1 mod 0.0811.
`CC(=O)Nc1ccc2c(c1)nc(CCN1CCC(C)CC1)n2C` gave hDAT+cocaine 0.051.
